Test results: ChEMBL document CHEMBL3988442, “University of Dundee, Small-Polar-MMV Screening Library” (2021)
For part of these data: Results with a measured potency or affinity are listed apart.

What was measured:
Set-up in all cases: scale not given: direction of the effect not stated beside the values
[1] = molecular target: Protein translocase subunit SecA (Escherichia coli (strain K12)) (UniProt P10408); assay: Assay to Identify E. coli SecA ATPase Inhibitors; type: functional; settings: 30 µM
Chain of Protein translocase subunit SecA (Escherichia coli (strain K12)) (P10408 whole entry): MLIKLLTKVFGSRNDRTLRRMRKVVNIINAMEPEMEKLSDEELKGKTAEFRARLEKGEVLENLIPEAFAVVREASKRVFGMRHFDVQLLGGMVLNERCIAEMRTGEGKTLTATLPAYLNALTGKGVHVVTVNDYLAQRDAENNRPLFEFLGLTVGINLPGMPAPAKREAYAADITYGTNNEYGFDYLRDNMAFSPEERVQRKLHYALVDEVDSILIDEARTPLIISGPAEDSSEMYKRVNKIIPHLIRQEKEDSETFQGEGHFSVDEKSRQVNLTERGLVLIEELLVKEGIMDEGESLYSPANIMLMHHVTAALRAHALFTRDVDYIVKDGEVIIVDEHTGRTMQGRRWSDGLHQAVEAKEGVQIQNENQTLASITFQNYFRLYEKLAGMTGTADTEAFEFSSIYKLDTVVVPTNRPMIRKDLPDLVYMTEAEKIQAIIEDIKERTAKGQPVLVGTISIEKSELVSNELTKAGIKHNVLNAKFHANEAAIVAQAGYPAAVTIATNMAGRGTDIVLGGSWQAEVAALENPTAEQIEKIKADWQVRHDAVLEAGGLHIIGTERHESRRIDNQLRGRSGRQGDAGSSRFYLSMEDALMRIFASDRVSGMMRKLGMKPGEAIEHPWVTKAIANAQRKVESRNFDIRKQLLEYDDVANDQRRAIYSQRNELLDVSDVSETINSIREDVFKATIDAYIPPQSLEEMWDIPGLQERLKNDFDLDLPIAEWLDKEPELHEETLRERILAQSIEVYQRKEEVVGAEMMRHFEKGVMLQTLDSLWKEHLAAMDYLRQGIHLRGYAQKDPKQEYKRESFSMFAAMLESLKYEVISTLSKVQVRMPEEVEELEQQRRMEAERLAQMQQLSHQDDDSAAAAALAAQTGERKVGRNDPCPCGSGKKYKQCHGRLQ

[2] = molecular target: T1, Ubiquitin-activating enzyme e1, putative (Leishmania donovani (strain BPK282A1)) (UniProt E9BSI1); assay: Leishmania donovani Ubiquitin Activating Enzyme (LdE1); type: functional; settings: 30 µM
T1 sequence (whole entry): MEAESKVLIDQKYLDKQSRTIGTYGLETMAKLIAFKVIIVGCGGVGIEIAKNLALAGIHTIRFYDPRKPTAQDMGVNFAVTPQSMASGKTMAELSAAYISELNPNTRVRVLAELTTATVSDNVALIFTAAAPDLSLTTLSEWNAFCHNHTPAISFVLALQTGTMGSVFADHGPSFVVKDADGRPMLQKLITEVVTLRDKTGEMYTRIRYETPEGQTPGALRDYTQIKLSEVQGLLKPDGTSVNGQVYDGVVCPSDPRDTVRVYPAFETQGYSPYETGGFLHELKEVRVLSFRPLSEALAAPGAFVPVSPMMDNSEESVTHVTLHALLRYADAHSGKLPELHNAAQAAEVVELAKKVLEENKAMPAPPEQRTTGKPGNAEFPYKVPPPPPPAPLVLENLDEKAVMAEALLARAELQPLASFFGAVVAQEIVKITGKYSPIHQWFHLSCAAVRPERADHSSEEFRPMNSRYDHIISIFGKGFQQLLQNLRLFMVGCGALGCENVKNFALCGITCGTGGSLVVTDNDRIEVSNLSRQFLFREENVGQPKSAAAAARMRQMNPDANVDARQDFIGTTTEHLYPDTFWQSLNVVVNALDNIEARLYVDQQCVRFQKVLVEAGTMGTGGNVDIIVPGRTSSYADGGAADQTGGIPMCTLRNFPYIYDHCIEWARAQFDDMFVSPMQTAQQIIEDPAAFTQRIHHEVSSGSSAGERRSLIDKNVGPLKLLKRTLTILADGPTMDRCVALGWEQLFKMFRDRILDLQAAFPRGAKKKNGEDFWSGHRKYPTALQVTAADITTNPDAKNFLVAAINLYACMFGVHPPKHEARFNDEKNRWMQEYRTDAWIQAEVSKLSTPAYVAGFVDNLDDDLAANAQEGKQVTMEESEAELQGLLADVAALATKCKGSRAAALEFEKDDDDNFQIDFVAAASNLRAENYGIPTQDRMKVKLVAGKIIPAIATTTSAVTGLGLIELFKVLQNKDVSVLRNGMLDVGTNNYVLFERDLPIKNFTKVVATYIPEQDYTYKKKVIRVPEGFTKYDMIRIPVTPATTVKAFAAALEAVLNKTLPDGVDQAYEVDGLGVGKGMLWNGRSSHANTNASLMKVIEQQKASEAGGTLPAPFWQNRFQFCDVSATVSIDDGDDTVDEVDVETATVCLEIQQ

[3] = molecular target: T2, Aspartate--tRNA(Asp/Asn) ligase (Mycobacterium tuberculosis (strain ATCC 25618 / H37Rv)) (UniProt P9WFW3); assay: Assay for Asp RNA synthetase-1 from Mycobacterium tuberculosis; type: functional; settings: 30 µM; also: in the data most compounds retested in dose-response had high values
T2 sequence (whole entry): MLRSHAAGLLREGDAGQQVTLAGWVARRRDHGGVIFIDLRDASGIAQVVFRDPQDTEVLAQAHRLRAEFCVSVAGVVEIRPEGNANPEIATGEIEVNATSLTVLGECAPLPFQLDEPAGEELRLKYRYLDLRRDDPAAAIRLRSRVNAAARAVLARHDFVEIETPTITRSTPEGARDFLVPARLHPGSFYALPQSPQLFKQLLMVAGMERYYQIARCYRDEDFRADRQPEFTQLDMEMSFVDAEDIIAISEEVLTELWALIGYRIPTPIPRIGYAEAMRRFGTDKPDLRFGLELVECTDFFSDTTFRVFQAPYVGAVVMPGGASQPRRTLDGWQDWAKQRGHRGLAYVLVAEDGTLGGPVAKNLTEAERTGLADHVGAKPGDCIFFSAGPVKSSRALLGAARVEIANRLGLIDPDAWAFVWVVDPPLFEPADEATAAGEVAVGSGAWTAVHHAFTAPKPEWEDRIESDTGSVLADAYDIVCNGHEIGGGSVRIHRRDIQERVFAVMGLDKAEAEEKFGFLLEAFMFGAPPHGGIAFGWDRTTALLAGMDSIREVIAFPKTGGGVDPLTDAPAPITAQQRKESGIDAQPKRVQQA

[4] = molecular target: AMP-activated protein kinase, AMPK (Homo sapiens) (UniProt P54646+O43741+P54619+Q9UGJ0+Q9Y478+Q13131+Q9UGI9); assay: AMP-dependent Kinase enzyme assay. An in vitro enzyme assay that detects ADP turnover that is directly proportional to AMPK activity. This uses naive AMPK that is activated during the assay with MK-8722; type: functional; settings: 30 µM
[5] = molecular target: Sialic acid-binding Ig-like lectin 9 (Homo sapiens) (UniProt Q9Y336); assay: Hs-Siglec9 ALPHAscreen SOP 20170721; settings: 10 µM
Chain of Sialic acid-binding Ig-like lectin 9 (Homo sapiens) (Q9Y336 whole entry): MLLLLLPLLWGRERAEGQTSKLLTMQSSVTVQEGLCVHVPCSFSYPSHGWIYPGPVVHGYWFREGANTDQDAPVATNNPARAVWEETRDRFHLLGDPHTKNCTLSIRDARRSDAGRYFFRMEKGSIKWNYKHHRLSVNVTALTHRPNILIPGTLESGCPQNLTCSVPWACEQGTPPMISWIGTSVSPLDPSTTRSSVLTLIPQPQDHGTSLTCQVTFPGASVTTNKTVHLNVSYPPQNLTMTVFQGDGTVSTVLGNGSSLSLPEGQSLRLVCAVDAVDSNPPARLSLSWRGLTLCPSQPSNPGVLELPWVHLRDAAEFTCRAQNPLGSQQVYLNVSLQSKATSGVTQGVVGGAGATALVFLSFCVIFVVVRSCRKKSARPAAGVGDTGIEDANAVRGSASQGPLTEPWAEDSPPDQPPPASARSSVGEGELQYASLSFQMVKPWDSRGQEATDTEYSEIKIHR

Trypanosoma cruzi = assay: Trypanosoma cruzi phosphomannomutase and mannose-1-phosphate guanylyltransferase assay; type: functional; settings: 10 µM
[6] = molecular target: T3, Arginase-2, mitochondrial (Homo sapiens) (UniProt P78540); assay: in vitro enzyme assay to detect the production of urea directly proportional to the activity of Arginase II; type: functional; settings: 33.3 µM; also: in the data most compounds retested in dose-response had high values
T3 sequence (whole entry): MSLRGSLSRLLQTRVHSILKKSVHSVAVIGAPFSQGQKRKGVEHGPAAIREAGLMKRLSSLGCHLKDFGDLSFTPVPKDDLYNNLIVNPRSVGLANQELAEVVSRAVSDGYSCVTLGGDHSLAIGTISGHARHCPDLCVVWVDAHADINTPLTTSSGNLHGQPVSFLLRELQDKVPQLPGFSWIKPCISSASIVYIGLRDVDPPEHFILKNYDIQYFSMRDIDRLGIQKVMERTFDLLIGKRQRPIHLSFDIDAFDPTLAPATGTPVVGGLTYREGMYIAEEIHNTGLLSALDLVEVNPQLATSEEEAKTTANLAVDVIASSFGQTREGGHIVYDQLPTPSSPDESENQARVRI

[7] = molecular target: T4, Proteasome subunit beta (Trypanosoma cruzi) (UniProt O96673); assay: Trypanosoma cruzi proteasome chymotrypsin-like activity (TcProtChymo) assay.; also: in the data most compounds retested in dose-response had high values; type: functional; settings: 9.37 µM
T4 sequence (whole entry): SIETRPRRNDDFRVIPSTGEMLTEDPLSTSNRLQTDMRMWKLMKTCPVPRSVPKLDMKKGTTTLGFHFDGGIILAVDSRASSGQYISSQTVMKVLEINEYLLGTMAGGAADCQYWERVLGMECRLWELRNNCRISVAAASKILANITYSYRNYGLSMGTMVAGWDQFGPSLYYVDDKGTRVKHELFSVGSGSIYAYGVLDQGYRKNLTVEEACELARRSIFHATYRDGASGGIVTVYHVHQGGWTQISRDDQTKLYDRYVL

Homo sapiens = species on record: Homo sapiens; assay: To identify inhibition of the IFN signalling (Jak-Stat) pathway via expression of an eGFP reporter gene under the control of an IFN-stimulated response element (ISRE) containing MxA promoter.; type: functional; settings: 30 µM
[8] = molecular target: Shiga toxin 2 (Escherichia coli O157:H7) (UniProt P09385+P09386); assay: E. coli 0.157:H7 Shiga Toxin SOP - stx2 screening assay; type: functional; settings: 30 µM
[9] = molecular target: T5, Tyrosyl-tRNA synthetase, putative (Trypanosoma cruzi (strain CL Brener)) (UniProt Q4DSP6); assay: Trypanosoma cruzi tyrosyl tRNA synthetase (TcYRS) _High Tyrosine SOP; type: functional; settings: 30 µM; also: in the data most compounds retested in dose-response had high values
T5 sequence (whole entry): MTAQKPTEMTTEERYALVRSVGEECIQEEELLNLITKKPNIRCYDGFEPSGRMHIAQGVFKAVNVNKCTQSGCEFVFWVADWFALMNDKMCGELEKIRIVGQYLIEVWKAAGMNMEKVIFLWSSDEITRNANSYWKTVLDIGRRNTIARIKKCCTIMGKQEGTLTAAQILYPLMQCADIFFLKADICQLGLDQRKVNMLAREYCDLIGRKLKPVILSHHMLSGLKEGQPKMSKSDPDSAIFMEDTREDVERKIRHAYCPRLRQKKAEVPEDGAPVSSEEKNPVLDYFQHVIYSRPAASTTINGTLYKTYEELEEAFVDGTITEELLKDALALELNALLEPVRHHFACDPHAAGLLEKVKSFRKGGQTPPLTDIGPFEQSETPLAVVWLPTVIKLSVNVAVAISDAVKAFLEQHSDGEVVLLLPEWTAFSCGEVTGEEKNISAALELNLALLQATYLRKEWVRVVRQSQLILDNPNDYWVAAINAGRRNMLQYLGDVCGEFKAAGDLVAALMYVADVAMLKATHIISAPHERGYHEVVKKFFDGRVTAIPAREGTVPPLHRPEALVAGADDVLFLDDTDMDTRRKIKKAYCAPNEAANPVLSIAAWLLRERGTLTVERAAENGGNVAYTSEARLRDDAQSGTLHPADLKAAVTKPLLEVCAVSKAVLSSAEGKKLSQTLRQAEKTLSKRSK

[10] = molecular target: T5, Tyrosyl-tRNA synthetase, putative (Trypanosoma cruzi (strain CL Brener)); assay: Trypanosoma cruzi tyrosyl tRNA synthetase (TcYRS) SOP; type: functional; settings: 30 µM
[11] = molecular target: Chromo domain-containing protein 1 (Saccharomyces cerevisiae (strain ATCC 204508 / S288c) (Baker's yeast)) (UniProt P32657); assay: ScCHD-1 Enzyme Inhibition Assay; type: functional; settings: 30 µM; also: in the data most compounds retested in dose-response had high values
Chain of Chromo domain-containing protein 1 (Saccharomyces cerevisiae (strain ATCC 204508 / S288c) (Baker's yeast)) (P32657 whole entry, the tested form may be a part): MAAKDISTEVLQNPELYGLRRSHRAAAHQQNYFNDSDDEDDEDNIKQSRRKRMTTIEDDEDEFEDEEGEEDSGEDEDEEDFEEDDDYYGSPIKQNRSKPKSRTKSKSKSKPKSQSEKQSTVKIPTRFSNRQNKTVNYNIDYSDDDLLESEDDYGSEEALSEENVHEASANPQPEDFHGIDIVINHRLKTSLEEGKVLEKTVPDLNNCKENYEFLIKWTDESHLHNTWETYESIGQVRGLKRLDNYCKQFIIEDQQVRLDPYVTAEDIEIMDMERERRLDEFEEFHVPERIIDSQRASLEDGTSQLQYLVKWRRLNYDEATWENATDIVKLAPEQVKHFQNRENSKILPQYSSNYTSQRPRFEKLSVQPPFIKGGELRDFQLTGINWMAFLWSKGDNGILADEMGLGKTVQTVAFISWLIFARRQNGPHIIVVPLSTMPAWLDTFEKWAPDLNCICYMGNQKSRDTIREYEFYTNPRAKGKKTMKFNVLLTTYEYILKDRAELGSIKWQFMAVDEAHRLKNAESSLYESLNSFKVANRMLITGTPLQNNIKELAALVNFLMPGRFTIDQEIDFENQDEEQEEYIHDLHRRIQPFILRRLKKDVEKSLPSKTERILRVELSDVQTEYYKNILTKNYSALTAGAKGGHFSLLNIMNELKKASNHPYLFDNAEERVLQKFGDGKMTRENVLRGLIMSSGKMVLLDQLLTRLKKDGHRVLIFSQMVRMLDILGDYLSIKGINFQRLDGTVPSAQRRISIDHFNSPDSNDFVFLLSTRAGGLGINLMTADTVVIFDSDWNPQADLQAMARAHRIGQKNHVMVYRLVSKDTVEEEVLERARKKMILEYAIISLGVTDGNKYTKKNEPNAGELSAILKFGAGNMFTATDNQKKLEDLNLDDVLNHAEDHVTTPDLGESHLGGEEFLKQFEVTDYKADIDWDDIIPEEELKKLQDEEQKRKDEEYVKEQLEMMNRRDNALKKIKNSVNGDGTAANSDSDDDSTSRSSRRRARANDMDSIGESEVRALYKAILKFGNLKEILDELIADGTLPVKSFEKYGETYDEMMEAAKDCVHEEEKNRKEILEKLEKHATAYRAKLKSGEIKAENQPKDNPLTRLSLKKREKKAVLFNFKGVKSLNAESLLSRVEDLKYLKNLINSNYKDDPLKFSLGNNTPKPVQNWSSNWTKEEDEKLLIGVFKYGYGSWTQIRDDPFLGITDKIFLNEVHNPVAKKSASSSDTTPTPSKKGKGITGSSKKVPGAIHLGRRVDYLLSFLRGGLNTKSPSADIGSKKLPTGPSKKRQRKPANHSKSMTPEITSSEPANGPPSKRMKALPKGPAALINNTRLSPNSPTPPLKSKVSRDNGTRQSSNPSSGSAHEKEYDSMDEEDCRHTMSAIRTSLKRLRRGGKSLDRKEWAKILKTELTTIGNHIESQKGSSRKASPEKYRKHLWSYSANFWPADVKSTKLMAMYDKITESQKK

Structure (SMILES)	Percent Effect [1] [%]	Percent Effect [2] [%]	Percent Effect [3] [%]	Percent Effect [4] [%]	Percent Effect [5] [%]	Percent Effect (Trypanosoma cruzi) [%]	Percent Effect [6] [%]	Percent Effect [7] [%]	Percent Effect (Homo sapiens) [%]	Percent Effect [8] [%]	Percent Effect [9] [%]	Percent Effect [10] [%]	Percent Effect [11] [%]
NC(=O)N1C[C@H]2CN(Cc3nccs3)C[C@H]2C1	0.982	10.8	2.58	9.05	-13	-3.62	1.59	16.6	5.62	-3.75	3.24	12.8	-3.89
CN(Cc1cncnc1)[C@H]1CN(CC2CC2)[C@@H]2CCCO[C@@H]21	-2.97	10.7	3.35	-6.16	2.33	4.44	-51.8	11.6	-0.287	-9.01	5.21	2.5	-8.19
O=C(NC[C@]12COC[C@H]1CN(Cc1cccnc1)C2)c1ccno1	0.292	13.3	0.956	8.36	-8.01	-4.13	-0.233	2.73	-4.47	-10.4	9.57	19.2	-7.79
CCS(=O)(=O)N[C@@H]1CN(Cc2cc(C)on2)C[C@@H]2CCCO[C@@H]21	-5.04	8.11	4.25	0.656	19	1.66	4.71	6.27	-3.3	1.95	6.45	18.5	-4.16
O=C(Cc1cccs1)N1C[C@@H]2OCCN(CC3CCCO3)[C@@H]2C1 (some centres not stated)	-3.88	0	-5.27	-1.33	4.51	-2.58	-0.399	15.3	15.2	-19.8	2.08	6.17	-0.242
CCc1nnc(C(C)N2CCCN(C(=O)Oc3ccccc3)CC2)o1 (configuration not stated)	-1.28	15.8	-3.35	0.0863	-6.34	-6.72	-3.55	12.6	3.97	-15.6	2.13	5.2	-5.08
O=C(c1cnn2c1OCCC2)N1CCC2(CC1)OCCO2	-0.752	2.6	-2.99	3.51	6.26	-6.02	-1.94	7.49	14.6	4.26	6.35	11.5	-7.54
CCn1cc(CN2CCCN(C(=O)Cc3ccc(C)nc3)CC2)cn1	-6.08	10.4	-1.87	0.798	5.82	6.76	-3.58	5.09	-17.1	1.69	-1.91	9.41	-14.6
CCN1CCC2(CC1)CC(Nc1ncccn1)CO2 (configuration not stated)	-4.33	2.7	-1.65	-2.57	1.3	4.49	35.8	6.34	8.12	11.5	6.93	13.4	-1.38
